Measured values published in PubChem BioAssay (NCI).
This is part of a sample that, as a whole, favours compounds with a hit. Of some 83,000 tested, about 20% had one in any assay.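 Negative percent growth values reflect cell death: -40 means 40% of the cells present at the start died, and -100 means all died.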 The source made the active and inactive calls. Rule for the calls: active = growth percent below 10; inactive = the rest.

system: HL-60(TB) leukemia; test: NCI-60 one-dose screen, 48 h (100 = growth as untreated, 0 = no growth, -100 = all killed); conditions: 10 µM unless noted

Structure (SMILES) | growth
CC(=O)OC[C@H]1OC(Sc2sc(C(=O)c3ccc(Cl)cc3)c(N)c2-c2nc3ccccc3s2)[C@H](OC(C)=O)[C@@H](OC(C)=O)[C@@H]1OC(C)=O (stereo not given in full) | 108% (inactive)
Cc1ccc2oc(=O)cc(C3c4ccc([nH]4)C(c4cc(=O)oc5ccc(C)cc45)c4ccc([nH]4)C(c4cc(=O)oc5ccc(C)cc45)c4ccc([nH]4)C(c4cc(=O)oc5ccc(C)cc45)c4ccc3[nH]4)c2c1 (stereo not given) | -24% (active)
COc1ccc(/C=C/c2c(C(=O)/C=C/c3cccs3)c(C)nc3ccccc23)cc1 | 69.6% (inactive)
O=C(/C=C/c1ccccn1)c1ccccc1 | 1.48% (active)
Clc1ccc(N/N=C(/c2ccccc2)c2ccccn2)nc1 | 3.11% (active)
O=C1/C(=C/c2ccc(F)c(F)c2)CN(C(=O)C(Cl)Cl)C/C1=C\c1ccc(F)c(F)c1 | -47.1% (active)
CCc1cc(Cl)c(OC)c(C(=O)NCC2CCCN2CC)c1O (stereo not given) | 84.6% (inactive)
O=C1Nc2ccccc2/C1=C/C(=O)c1ccc(N2CCCCC2)cc1 | -6.32% (active)
CN(C)Cc1cc(C(C)(C)C)cc(Br)c1O | 123% (inactive)
NC(=O)c1ccc[n+](CC(=O)N2CCN(c3cc4c(cc3F)c(=O)c(C(=O)O)cn4C3CC3)CC2)c1 | 106% (inactive)
N#CSCc1ccc(Cl)c(CSC#N)c1 | 0.395% (active)
CCCC(NC(=O)OCc1ccccc1)C(=O)O (stereo not given) | 44.9% (inactive)
CC(C)n1nc(C#Cc2cccc3cc(-c4cccc(C(F)(F)F)c4)ncc23)c2c(N)ncnc21 | 57.1% (inactive)
NN=C(c1ccc(Cl)cc1)c1ccc(Cl)cc1 | 131% (inactive)
O=C(O)CC1CCCCC1c1ccccc1 (stereo not given) | 99.9% (inactive)
COc1ccc(CCN2C(=O)CCSC2=S)cc1OC | 98.1% (inactive)
NC(=S)CN1CCOCC1 | -12.8% (active)
COc1cc2c(c(OC)c1OC)C(=O)CC(c1cccc(C(=O)Nc3ccc(C#N)cc3)c1)O2 (stereo not given) | 47% (inactive)
O=c1c2ccccc2sc2c(N3CCCC3)nc3ccccc3c12 | 99.1% (inactive)
CCN(CC)c1ccc(/C=N/NC(=O)Cc2ccc(Nc3ccnc(C(F)(F)F)c3)cc2)c(O)c1 | 0.765% (active)

Structure (SMILES) | growth
Clc1cc(Cl)c2nc(-c3ccc(-c4ccc(/C=N/NC5=NCCN5)cc4)s3)cn2c1 | 98.4% (inactive)
c1ccc2c(-c3c[nH]c4ccccc34)c3c(cc2c1)[nH]c1ccccc13 | 51.5% (inactive)
CC(=O)/C(=C/c1ccc(Br)cc1)C(=O)c1ccccc1 | 57% (inactive)
O=[N+]([O-])CC(c1ccccc1F)c1c[nH]c2ccccc12 (stereo not given) | 51.1% (inactive)
Cc1ccc(-c2nc(N3CCNCC3)c3oc(-c4ccc(C)cc4)nc3n2)cc1 | -69.3% (active)
COc1ccc(Nc2nccc(N3CCN(c4c5ccc(Cl)cc5nc5ccc(OC)cc45)CC3)n2)cc1 | 15.4% (inactive)
CCN(CC)C(=S)SSC(=S)N(CC)CC | 73.7% (inactive)
CC1C(c2ccccc2)OCCN1C(=S)Nc1ccc(S(=O)(=O)N2CCCCC2)cc1 (stereo not given) | 89.1% (inactive)
O=C1/C(=C/c2cn(-c3ccccc3)nc2-c2ccccc2)SC(=S)N1c1ccccc1 | 103% (inactive)
COc1cc(OC)cc(-c2ccc(-c3ccc(C(=N)N)s3)s2)c1 | -71.9% (active)
COc1ccc(C(=O)c2sc3nc(C)cc(C)c3c2N)cc1OC | 97.3% (inactive)
CN(C)c1ccc2nc3ccc(=N)cc-3sc2c1 | -28.5% (active)
COc1ccc(C2Nc3c(c(C(C)(C)C)nn3-c3ccccc3)C(=O)CS2)cc1 (stereo not given) | 129% (inactive)
FC(F)(F)c1cccc([Si](F)(c2cccc(C(F)(F)F)c2)c2cccc(C(F)(F)F)c2)c1 | 80.5% (inactive)
N#Cc1c(NC(=O)c2ccco2)[n+]([O-])c2cc(Cl)c(Cl)cc2[n+]1[O-] | 91.8% (inactive)
N=C(N)c1ccc(-c2ccc(-c3cccs3)o2)cc1 | -28.5% (active)
COc1ccc(/C=C/C(=O)/C=C(/C=C/c2ccc(OC)c(OC)c2OC)OB(F)F)c(OC)c1OC | 8.53% (active)
O=C(Nc1ccc(Oc2cccc(Cl)c2)c(Cl)c1)c1cccnc1 | 6.06% (active)
CNc1cc(C(=O)O)nc(NC)n1 | 105% (inactive)
O=C(/C=C/c1sc(Cl)nc1Cl)c1ccc(F)cc1 | 61.2% (inactive)
